Compound activity as filed in PubChem.
HT1080NT lethal: kills 2HG-producing HT-1080-NT fibrosarcoma cells. HT-1080-NT fibrosarcoma viability, CellTiter-Glo ATP luminescence, 48 h. Potency, µM (titrated, usually from 46.1 µM), for the others: at the top dose activity, negative = less viability, usual class: cytotoxic. 360,000 tested, 1.6% active. AID 686970;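 also: NT is the 2HG producing partner of a matched IDH1 knockdown line; potency is read from the fitted curve at half-maximal effect; 0% = DMSO-treated cells and -100% = media-only wells without cells; nearly all actives have a fitted effect of over 55% in size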
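Viability of the 2HG-overproducing fibrosarcoma line after 48 hours of compound exposure at 37 degrees C was determined by luminescence with CellTiter-Glo, and concentration-effect curves were then fitted and categorized.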
TDP1 cell CPT: DT40-hTDP1 cell growth loss with CPT. chicken DT40 Tdp1-/-;hTDP1 cells + 20 nM CPT, ATP luminescence, 48 h. Potency, µM (series often up to 46.2 µM), for the others: top-dose activity change, negative = growth inhibition, most hits filed as inhibitors. 420,000 tested, 12% active. AID 686979; also: potency is read from the fitted curve at half-maximal effect; nearly all actives have a fitted effect of over 55% in size
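Cell growth measured by CellTiter-Glo luminescence after a minimum 48 h, 37 C compound exposure with 20 nM CPT in Tdp1-knockout DT40 cells stably expressing hTDP1, seeded 400/well; qHTS titration format.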
TDP1 cell noCPT: qHTS for Inhibitors of human tyrosyl-DNA phosphodiesterase 1 (TDP1): qHTS in cells in absence of CPT; 420,000 tested, 15% active; DT40 Tdp1-/- hTDP1 cells, no CPT, ATP luminescence, 48 h; Potency, µM (titrated, usually from 46.2 µM), without a hit: at the highest dose activity change, negative = growth inhibition, hits mostly inhibitors; also: potency is read from the fitted curve at half-maximal effect; nearly all actives have a fitted effect of over 55% in size
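Growth kinetics read by CellTiter-Glo luminescence after ≥48 hr at 37 °C. Cells: DT40 Tdp1-/- stably carrying human TDP1, 400 per well, compound exposure in the absence of CPT (DMSO vehicle).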
HT1080 IDH1KD tx: toxicity to HT-1080 IDH1 knockdown cells (counter line); HT-1080 IDH1 knockdown viability, ATP luminescence, 48 h; 360,000 tested, 2% active; AID 686971; Potency, µM (highest dose often 46.1 µM), inactives show top-dose activity, negative = toxicity, most hits filed as cytotoxic;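 also: potency is read from the fitted curve at half-maximal effect; 0% = DMSO wells and -100% = cell-free medium wells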
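Viability of IDH1-knockdown HT-1080 fibrosarcoma cells was assessed by CellTiter-Glo after 48 h at 37 °C with titrated compound; concentration-effect curves were classified by fit quality and response size.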
IL1B secr inh: blocks inflammasome-driven IL-1 beta release; THP-1 LPS/ATP IL-1B secretion, AlphaLISA, 16 h; active compounds read low; activity change, % at 57.5 µM; 360,000 tested, 4.7% active; AID 743279; in the data active = activity change below about -50%; inconclusive = mostly about -30% to -49%
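Secreted IL-1B measured by AlphaLISA bead assay after 16 h compound exposure of THP-1 cells; compounds (final up to 57.5 uM) added 1 h before LPS (250 ng/mL) and ATP (1.25 mM) stimulation; lower signal means less secretion.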
ALOX12 inh: blocks human arachidonate 12S-lipoxygenase; P18054; purified 12hLO, xylenol orange hydroperoxide absorbance; Potency, µM (top dose mostly 108 µM), for inactives: at the highest dose activity change, negative = inhibition, hits mostly inhibitors; 580,000 tested, 1.1% active; AID 1671190; also: potency is read from the fitted curve at half-maximal effect
Target sequence (P18054 whole entry, looked up): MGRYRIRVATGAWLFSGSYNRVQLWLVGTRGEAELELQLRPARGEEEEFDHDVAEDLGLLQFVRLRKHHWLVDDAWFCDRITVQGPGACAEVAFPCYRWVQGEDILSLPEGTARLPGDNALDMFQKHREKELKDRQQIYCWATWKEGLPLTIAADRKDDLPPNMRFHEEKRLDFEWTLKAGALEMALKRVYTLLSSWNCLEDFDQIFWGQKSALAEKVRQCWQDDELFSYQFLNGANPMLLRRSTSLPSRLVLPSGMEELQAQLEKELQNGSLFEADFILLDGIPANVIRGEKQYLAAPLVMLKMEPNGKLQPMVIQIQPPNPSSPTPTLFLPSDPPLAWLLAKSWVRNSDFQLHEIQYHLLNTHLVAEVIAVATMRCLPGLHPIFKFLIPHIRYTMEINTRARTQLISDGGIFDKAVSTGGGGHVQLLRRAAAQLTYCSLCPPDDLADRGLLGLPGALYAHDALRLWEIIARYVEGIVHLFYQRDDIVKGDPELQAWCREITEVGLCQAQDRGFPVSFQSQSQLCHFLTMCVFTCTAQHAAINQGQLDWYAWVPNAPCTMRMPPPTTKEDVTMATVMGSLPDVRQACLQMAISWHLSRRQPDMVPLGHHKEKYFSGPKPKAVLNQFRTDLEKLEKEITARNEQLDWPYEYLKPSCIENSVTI
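Purified human 12hLO (150 nM final) in 25 mM Hepes, 0.01% Triton X-100, pH 7.0 was preincubated 15 min at room temperature with compound. Then 40 uM arachidonic acid was added, 30 min. Hydroperoxide was read by Fe-XO absorbance ratio 573/405 nm.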
Starred values were filed as active, the others as inactive; ? = inconclusive; nt = no result given; [ ] = dose if it differs, or a comment. This is one part of a sample in which hits are shown more often than they occur. Unless noted, calls follow the shape of the dose curve; as a rule, active = well fitted curve in the direction sought with a large enough effect; inconclusive = small, poorly fitted or top-dose-only effect, or another doubt; inactive = no such curve, though single readings can be large; an effect the other way counts as inactive or inconclusive. Unless noted, % is scaled to controls: 0 for no effect and ±100 for the full control effect.

SMILES | HT1080NT lethal | TDP1 cell CPT | TDP1 cell noCPT | HT1080 IDH1KD tx | IL1B secr inh | ALOX12 inh
CC1(C)C=Cc2c(nc3ccccc3c2N)C1 | nt | nt | nt | nt | nt | -4%
Cc1cc(Nc2cccc(F)c2)n2nc(-c3ccco3)nc2n1 | nt | 18µM* | ? | nt | nt | 4%
CC1(C(=O)NS(=O)(=O)c2cccs2)CCN1C(=O)CC1CC1 (stereo not drawn) | 2% | -2% | -15% | 21% | 21 | 0%
Cn1c(=O)c2c(nc(SCCN3CCCCC3)n2C)n(C)c1=O | 4% | 9% | 8% | 3% | 5 | 0%
COc1ccc(CN(C)C(=O)C(Cc2ccccc2)NC(=O)c2ccccc2)cc1F (stereo not drawn) | -14% | 16µM* | 13µM* | -25% | -12 | ?
Cc1ccc(-n2ncc(C(=O)NCCCN3CCN(C)CC3)c2C2CCN(C(=O)OC(C)(C)C)CC2)c(C)c1 | nt | ? | ? | nt | nt | -34%
CCCC(=O)c1ccc(N2CCCCC2)c(F)c1 | 27% | 7% | 2% | 30% | -6 | -11%
Cc1ccc(CS(=O)Cc2ccc(C(=O)NC3CCCCCC3)o2)cc1 (stereo not drawn) | 1% | -29% | -9% | -5% | -26 | 0%
N#C/C(=C/c1cccn1-c1cccc(C(=O)O)c1)c1ccc(Cl)cc1 | -25% | 0% | -8% | -15% | -6 | 45µM*
CC(C)C[C@@H]1CC2=C(C(=O)OC(C)(C)O2)[C@H](c2ccc(Cl)cc2)O1 | -1% | ? | 18µM* | -7% | -9 | -137%
CCOC(=O)c1ccc(-c2ccc(C3NC(=O)NC(O)(C(F)(F)F)C3C(=O)c3ccccc3)o2)cc1 (stereo not drawn) | nt | nt | nt | nt | nt | -12%
CC1(C(=O)NCc2ccccc2)CCC(=O)N1Cc1ccccc1Cl (stereo not drawn) | nt | nt | nt | nt | nt | 16%
NC(=O)CCN(C(=O)c1ccc(C(F)(F)F)cc1)c1ccccc1 | nt | nt | nt | nt | nt | 1%
CC(C)(C)NC(NC(=O)c1cccc([N+](=O)[O-])c1)C(Cl)(Cl)Cl (stereo not drawn) | nt | nt | nt | nt | nt | -29%
N#C/C(=C\c1ccc(O)c([N+](=O)[O-])c1)c1nc2ccccc2s1 | ? | 26µM* | 16µM* | ? | 31 | 22µM*
N#Cc1cccc(/C=C/C(=O)c2ccsc2)c1 | nt | nt | nt | nt | nt | -30%
COc1cccc(-c2cc(C(=O)NCC3CCCO3)c3ccccc3n2)c1 (stereo not drawn) | 6% | -19% | 18µM* | 7% | 24 | -14%
COc1cc(-c2ccnc3nc(Cc4ccc(F)cc4)nn23)cc(OC)c1OC | nt | nt | nt | nt | nt | 18%
O=C(CCc1ncc(-c2ccccc2)o1)Nc1ccc2ccccc2n1 | nt | nt | nt | nt | nt | 2%
Cc1ccc(NC(=O)c2ccc3nc(Cc4ccccc4)oc3c2)cc1F | nt | ? | -14% | nt | nt | ?
CN1CCN(C2=C(Cl)C(=O)C(c3cnc(N4CCCCC4)s3)=C(Cl)C2=O)CC1 | -12% | 2.1µM* | 1.6µM* | ? | 0 | nt
CC[N+]1(C)CCC(=C2c3ccccc3CC(=O)c3sccc32)CC1 (stereo not drawn) | 0% | -19% | -16% | 0% | -9 | -6%
Cn1c(=O)c2[nH]c(-c3ccc(Cl)cc3Cl)nc2n(C)c1=O | nt | nt | nt | nt | nt | 8%
Cc1ccc(-c2nnn(CC(=O)N(CC(=O)NC3CCCC3)c3ccc(F)c(Cl)c3)n2)o1 | ? | ? | ? | 16µM* | 33 | 286%
CCOC(=O)c1ccc(NC(=O)CCn2c(=O)c3cccn3c3cccnc32)cc1 | nt | 21µM* | ? | nt | nt | -10%
SMILES | HT1080NT lethal | TDP1 cell CPT | TDP1 cell noCPT | HT1080 IDH1KD tx | IL1B secr inh | ALOX12 inh
Cc1ccc(C(=O)NCC(c2ccc(Cl)cc2)N2CCCCC2)cc1 (stereo not drawn) | nt | 12µM* | 13µM* | nt | nt | -16%
O=C(Nc1ccc(Br)cc1)c1ccc(F)c(S(=O)(=O)N2CCN(c3ccccn3)CC2)c1 | -5% | ? | 7.3µM* | 1% | 26 | 3%
O=C1C=CC(=O)N1c1ccc2c(c1)C(NC(=O)C(F)(F)F)c1ccccc1-2 (stereo not drawn) | 0% | 1.3µM* | 1.8µM* | ? | -81* | ?
CCn1cc(S(=O)(=O)NC2CCCN(C3CCCCCC3)C2)cn1 (stereo not drawn) | nt | nt | nt | nt | nt | 10%
COCCNc1nc(Nc2ccc(F)cc2)c2sccc2n1 | ? | 18µM* | 12µM* | 17% | 59 | 7%
CC(C)C(=O)NCCc1c[nH]c2ccccc12 | 1% | 17% | -17% | 1% | 0 | -2%
O=c1[nH]nc(Cc2ncc(C(F)(F)F)cc2Cl)c2ccccc12 | -2% | ? | 16µM* | -21% | 53 | 5%
CCCCN1CC(C)(C)Oc2cccc(F)c2S1(=O)=O | 4% | -13% | -25% | 4% | -2 | 0%
CCOC(=O)N(C)Cc1cn([C@@H]2CN[C@H](C(=O)N(CC)CC)C2)nn1 | nt | nt | nt | nt | nt | 48%
O=C(COc1ccccc1)N1CCC2(CC1)CC(OCC1CC1)CCO2 (stereo not drawn) | nt | nt | nt | nt | nt | 20%
CN(CCc1ccccc1)C(=O)c1ccc(NC(=O)Cc2ccc(NC(=O)C3CCCN(C(=O)CCc4ccccc4)C3)cc2)cc1 (stereo not drawn) | -20% | 13µM* | 10µM* | ? | 9 | -3%
O=S(=O)(c1ccc(Br)cc1)N1CCN(Cc2ccco2)CC1 | 1% | -12% | -11% | -2% | -14 | -5%
N#CC1=C(N)Oc2n[nH]c(-c3ccc4ccccc4c3)c2C1c1ccc(O)cc1 (stereo not drawn) | nt | nt | nt | nt | nt | -3%
C=CCn1c(C)cc(C(=O)COC(=O)c2cc(C)nc3ccccc23)c1C | nt | nt | nt | nt | nt | -15%
Cc1ccc(NC(=O)CSc2nccn2C2CCCC2)cc1Cl | nt | ? | ? | nt | nt | -30%
CCOC(=O)c1cnc2ccc(C(=O)OC)cc2c1NCCCN1CCOCC1 | -1% | ? | ? | 13% | -60* | -10%
C/C(=N\NC(=O)c1n[nH]c2c1CCC2)c1cccs1 | 16% | 1% | -4% | 17% | nt | 321%
O=C(Nc1ccc(N2CCCCC2)c(Cl)c1)c1ccc(N2CCOCC2)c([N+](=O)[O-])c1 | 1% | 18µM* | 13µM* | -14% | -13 | 7%
O=C(Nc1ccc(CN2CCS(=O)(=O)CC2)cc1)c1ccc(F)cc1 | 3% | 0% | 4% | 18% | -2 | 0%
O=C(NCCCn1ccnc1)c1nn2c(C(F)(F)F)cc(-c3ccc(Br)cc3)nc2c1Cl | -3% | 23µM* | 16µM* | -3% | -52* | 4%
